TDP1 cell noCPT: qHTS for Inhibitors of human tyrosyl-DNA phosphodiesterase 1 (TDP1): qHTS in cells in absence of CPT. DT40 Tdp1-/- hTDP1 cells, no CPT, ATP luminescence, 48 h. Potency, µM (doses to about 46.2 µM), for the others: at the highest dose activity change, negative = growth inhibition, usual class: inhibitors. 420,000 tested, 15% active. AID 686978, 2013; further: potency means the concentration at half of the fitted maximal effect; nearly all actives have a fitted effect of over 55% in size
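Compound effects on proliferation are scored in DT40 Tdp1-/-;hTDP1 cells in the absence of CPT. ATP levels (CellTiter-Glo luminescence) are recorded after a ≥48 hr, 37 °C incubation.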
ELG1 DNA repair: qHTS screen for small molecules that inhibit ELG1-dependent DNA repair in human embryonic kidney (HEK293T) cells expressing luciferase-tagged ELG1; HEK293T ELG1-luciferase reporter, luminescence, 16 h; DNA damage induced by 5-fluorouridine; Potency, µM (titrated, usually from 46.1 µM), without a hit: top-dose activity change, negative = inhibition, actives largely listed as inhibitors; 330,000 tested, 2.3% active; AID 504467, 2011; further: potency means the concentration at half of the fitted maximal effect; nearly all actives have a fitted effect of over 55% in size
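Cells (2,000 per well) received 5-fluorouridine plus test compound or DMSO and were incubated 16 hr at 37 °C, 5% CO2. Luciferase activity was read by luminescence 30 min after ONE-Glo addition; signal suppression marked inhibition of damage-induced ELG1 function.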
RORg inh: qHTS for inhibitors of ROR gamma transcriptional activity | Nuclear receptor ROR-gamma (Mus musculus), P51450 | Drosophila S2 Gal4-RORgamma UAS-luciferase reporter, 20 h | Potency, µM (top dose mostly 53.6 µM), for inactives: at the highest dose activity change, negative = inhibition, most hits filed as inhibitors | 310,000 tested, 5.4% active | AID 2551, 2010; further: potency means the concentration at half of the fitted maximal effect; nearly all actives have a fitted effect of over 60% in size
Target sequence (P51450 whole entry, looked up, the tested form may be a part): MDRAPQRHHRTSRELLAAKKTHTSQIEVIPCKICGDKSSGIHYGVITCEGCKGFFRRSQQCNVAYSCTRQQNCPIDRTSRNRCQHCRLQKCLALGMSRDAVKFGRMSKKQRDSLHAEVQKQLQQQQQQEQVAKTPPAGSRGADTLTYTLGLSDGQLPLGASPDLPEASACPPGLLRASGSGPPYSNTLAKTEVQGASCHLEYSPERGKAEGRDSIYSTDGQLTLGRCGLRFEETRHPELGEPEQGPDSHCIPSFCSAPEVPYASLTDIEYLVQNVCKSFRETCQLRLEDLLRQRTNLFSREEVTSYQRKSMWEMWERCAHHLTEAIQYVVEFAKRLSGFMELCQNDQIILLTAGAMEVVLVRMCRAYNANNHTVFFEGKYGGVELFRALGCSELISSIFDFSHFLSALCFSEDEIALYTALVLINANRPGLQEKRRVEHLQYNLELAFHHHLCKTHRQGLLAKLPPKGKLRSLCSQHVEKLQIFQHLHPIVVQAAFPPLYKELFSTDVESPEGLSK
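Schneider cells (Drosophila), stable Gal4 DBD–ROR gamma + UAS-luc; 1 hr cmpd preincubation; Cu2+ induction 700 uM final; 20 hr ambient; luminescence.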
Gal4-VP16 FLuc: VP16 counterscreen qHTS for inhibitors of ROR gamma transcriptional activity. 310,000 tested, 3.5% active. Potency, µM (doses to about 53.6 µM), for inactives: at the highest dose activity, negative = inhibition, usual class: inhibitors. AID 2546, 2010. Drosophila S2 Gal4-VP16 UAS-luciferase, luminescence, 20 h;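 further: Gal4-VP16 expression switched on by copper sulfate through the metallothionein promoter; potency means the concentration at half of the fitted maximal effect; nearly all actives have a fitted effect of over 50% in size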
IL-1B inflam inh: qHTS for Inhibitors of Inflammasome Signaling: IL-1-beta AlphaLISA Primary Screen. activity change, % at 57.5 µM. THP-1 LPS/ATP IL-1B secretion, AlphaLISA, 16 h; active compounds read low. 360,000 tested, 4.7% active; in the data active means activity change below about -50%; inconclusive means mostly about -30% to -49%
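THP-1 cells pretreated 1 hr with compounds (up to 57.5 uM final), then stimulated with LPS (250 ng/mL final) plus ATP (1.25 mM final); secreted IL-1B measured by AlphaLISA after 16 hr, decreased signal indicating inhibition.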
DT40 TDP1 CPT: qHTS for Inhibitors of human tyrosyl-DNA phosphodiesterase 1 (TDP1): qHTS in cells in presence of CPT; chicken DT40 Tdp1-/-;hTDP1 cells + 20 nM CPT, ATP luminescence, 48 h; Potency, µM (series often up to 46.2 µM), for inactives: at the highest dose activity change, negative = growth inhibition, most hits filed as inhibitors; 420,000 tested, 12% active; further: potency means the concentration at half of the fitted maximal effect; nearly all actives have a fitted effect of over 55% in size
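Chicken DT40 Tdp1-/- cells complemented with human TDP1, 400 cells/well, exposed to compounds plus 20 nM camptothecin for at least 48 h at 37 C; viability read as ATP content by CellTiter-Glo luminescence.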
Active calls of the source: *; u = inconclusive; x = not tested or not shown; ! = not confirmed by another sample; [ ] = remark or other dose. The list is not random: actives were taken first. Their share in the collection is about 21%. Unless noted, the call rests on the fitted dose curve; in most records, active means well fitted curve in the direction sought with a large enough effect; inconclusive means small, poorly fitted or top-dose-only effect, or another doubt; inactive means no such curve, though single readings can be large; an effect the other way counts as inactive or inconclusive. On the % scale 0 is the no-effect control and ±100 the full control effect.

SMILES	TDP1 cell noCPT	ELG1 DNA repair	RORg inh	Gal4-VP16 FLuc	IL-1B inflam inh	DT40 TDP1 CPT
CCC(=NCCc1c[nH]c2ccccc12)c1c(O)n(-c2ccc(C)cc2)c(=O)[nH]c1=O	u	u	u	u	8	u
C[C@]12CCC3C(CC[C@H]4C[C@@H](O)[C@H](O)C[C@]34C)C1CC[C@@H]2O (stereo partly specified)	-11%	-12%	x	x	17	-16%
O=c1[nH]/c(=C\c2ccc(N(CCCl)CCCl)cc2)c(=O)[nH]/c1=C\c1ccc(N(CCCl)CCCl)cc1	u	x	x	x	x	3.2µM*
C[C@H](Cc1ccc2c(c1)OC(C(=O)O)(C(=O)O)O2)NC[C@H](O)c1cccc(Cl)c1	x	x	-2%	-2%	x	x
CC1=C2C(=O)C3C(CC=C4C[C@@H](O)CC[C@@]43C)[C@@H]2CC[C@]12O[C@@H]1C[C@H](C)CN[C@H]1C2C (stereo partly specified)	x	x	-19%	-16%	x	x
COc1ccc(CC(C)NCCC(c2ccccc2)c2ccccc2)cc1 (stereo unspecified)	16µM*	-25%	x	x	-71*	13µM*
FC(F)(F)c1cccc(C2=CCN(CCc3ccc4ccccc4c3)CC2)c1	-48%	x	3%	-11%	x	-18%
CCN(CC)C(=O)[C@H]1C[C@H](CC(=O)NCC23CC4CC(CC(C4)C2)C3)C(=O)N2CCc3c([nH]c4cc(-c5ccco5)ccc34)[C@]12C	u	u	x	x	3	u
CCc1ccc(-n2nc(C)c3c2NC(=O)CSC3c2ccc(C(=O)OC)cc2)cc1 (stereo unspecified)	13µM*	x	x	x	x	15µM*
CCOC(=O)C(O)(c1ccc(NC(=S)NC(=O)c2ccc(Cl)cc2Cl)cc1)C(F)(F)F (stereo unspecified)	26µM*	1%	6.3µM*	10µM*	u	u
COC(=O)C1=C(c2c(C)noc2C)C[C@@H]2CC[C@H]1N2C(=O)N1CCCCC1	-7%	u	x	x	-2	-16%
Cc1ccccc1-c1nc(CS(=O)CC(=O)N2CCC3(CC2)OCCO3)c(C)o1 (stereo unspecified)	-1%	u	-5%	1%	9	-1%
CCOC(=O)c1ccc(N=C(c2ccccc2)c2c(O)n(C)c(=O)n(C)c2=O)cc1	7.3µM*	-17%	12%	5%	x	2.9µM*
CCN(CC)CCNC(=O)c1c(C)[nH]c(/C=C2\C(=O)Nc3ccc(F)cc32)c1C	3.8µM*	x	-9%[10 µM]	-11%	x	4.2µM*
C=CC(=O)OCC(C)C	x	x	-5%	-15%	x	x
Cc1cnc(SCc2ccccn2)nc1C1CCCN(C(=O)c2ccc(-c3ccccc3F)cc2)C1 (stereo unspecified)	23µM*	x	x	x	x	u
CCC(C(=O)Nc1ccccc1F)N1C(=O)CN=C(c2ccccc2)c2ccccc21 (stereo unspecified)	23µM*	x	x	x	x	u
S=c1[nH]nc(-c2ccco2)n1-c1cccc2ccccc12	-3%	-8%	7.9µM*	13µM*	52	2%
c1ccc2sc(C3(N4CCCC4)CCCCC3)cc2c1	21µM*	x	x	x	x	u
COc1ccc(C(=O)C2CCCN(Cc3cnc(C)s3)C2)c(OC)c1 (stereo unspecified)	8.2µM*	-3%	27%	-21%	-64*	16µM*
Cc1ccc(NC(=O)c2cn(CCC#N)nc2-c2ccc3c(c2)OCCO3)c([N+](=O)[O-])c1	6.5µM*	18µM*	9%	5%	-12	u
COc1cc([C@@H]2c3cc4c(cc3[C@H](O)[C@H]3COC(=O)[C@H]23)OCO4)cc(OC)c1OC	0.15µM*!	-4%	3%	-16%	63	0.15µM*
CCCCCCC(=O)N/N=C/c1c(O)n(C(C)CC)c(=S)[nH]c1=O (stereo unspecified)	9.2µM*	u	10µM*	u	220	13µM*
O=C(O)c1ccccc1Nc1cccc(C(F)(F)F)c1	15µM*	-3%	41%	u	24	12µM*!
c1ccc(CN2CCCC3(CCNCC3)C2)cc1	u	x	-16%	-7%	x	u
SMILES	TDP1 cell noCPT	ELG1 DNA repair	RORg inh	Gal4-VP16 FLuc	IL-1B inflam inh	DT40 TDP1 CPT
CC(Cc1ccccc1)N(C)C (stereo unspecified)	x	x	-5%	1%	x	x
O=[N+]([O-])c1ccc(F)c([N+](=O)[O-])c1	u	x	u	1%	x	6%
CN1CC[C@@]2(CCCN(C(=O)c3ccco3)C2)C1	2%	x	14%	-17%	x	3%
CCOP(=S)(OCC)OCCSCC	x	x	25%	-3%	x	x
COCCO[C@H]1CCC2C3CC=C4C[C@@H](O)CC[C@]4(C)C3CC[C@@]21C (stereo partly specified)	u	u	x	x	53	u
O=C1c2ccccc2-n2nnc(-c3ccccc3)c2C2c3cc(Br)ccc3CCN12 (stereo unspecified)	u	x	x	x	0	-16%
O=C(CN1CCCC2CCCCC21)c1ccc(I)cc1 (stereo unspecified)	-2%	x	x	x	x	-6%
CCCC12CN3CC(C)(CN(C1)C3c1c(C)[nH]c(=O)[nH]c1=O)C2=O (stereo unspecified)	-23%	x	x	x	x	-3%
CC(=O)[C@@]1(O)CC[C@H]2[C@@H]3CC=C4C[C@@H](O)CC[C@]4(C)[C@H]3CC[C@@]21C	-6%	-8%	-1%	-11%	28	-2%
S=C1NC2(CCCCC2)NC12CCCCC2	-10%	20%	8.9µM*	u	17	-11%
ClCCN(CCCl)c1ccc(C=NNc2ncccn2)cc1	5.2µM*	x	x	x	2	4.6µM*
COc1ccc(NC(=O)CN2CC=C(c3ccccc3)CC2)cc1S(=O)(=O)N1CCOCC1	u	-5%	4%	-18%	-13	0%
C=C(C)Cn1c(-c2cccc([N+](=O)[O-])c2)n[nH]c1=S	-8%	2%	7.1µM*	-7%[10 µM]	19	18%
Cc1cccc(N2C(=O)NC(=O)/C(=C\c3cnc(-c4ccccc4)nc3)C2=O)c1	u	26%	20%	-23%	23	u
CC(=O)OC1(C)CC(C)C(=O)C(C(O)CC2CC(=O)NC(=O)C2)C1 (stereo unspecified)	0.21µM*	x	x	x	-109*	0.18µM*
CNc1ccccc1C(=O)O	1%	x	-21%	-4%	x	-9%
CCOC(=O)c1c(-n2c(C)cc(C=C3C(=O)NC(=S)NC3=O)c2C)sc2c1CCCC2	18µM*	u	13µM*	u	-110*	23µM*

Screens: PubChem, National Center for Advancing Translational Sciences (NCATS)
